Screens as filed in PubChem BioAssay.
Shown are actives, neighbours in structure and some others; about 8.9% of the full set was active somewhere.
IMPase inh: qHTS Assay for Identifying the Cell-Membrane Permeable IMPase Inhibitors. 120,000 tested, under 10 active. inhibition (IP1 accumulation), % at 46.1 µM. AID 901, 2007. CHO-M1 cells, IP1 accumulation, HTRF TR-FRET ratio; active = well fitted curve in the direction sought with a large enough effect in the signal ratio, not every such curve was filed as active; inconclusive = small, poorly fitted or top-dose-only effect, or a change in a side signal; inactive = no such curve, though single readings can be large or run the other way; the % refers to the signal ratio;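 note: cells stimulated with carbachol in lithium chloride buffer; higher means more IMPase inhibition seen as more IP1 and lower FRET ratio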
Target sequence (P97697 whole entry, looked up): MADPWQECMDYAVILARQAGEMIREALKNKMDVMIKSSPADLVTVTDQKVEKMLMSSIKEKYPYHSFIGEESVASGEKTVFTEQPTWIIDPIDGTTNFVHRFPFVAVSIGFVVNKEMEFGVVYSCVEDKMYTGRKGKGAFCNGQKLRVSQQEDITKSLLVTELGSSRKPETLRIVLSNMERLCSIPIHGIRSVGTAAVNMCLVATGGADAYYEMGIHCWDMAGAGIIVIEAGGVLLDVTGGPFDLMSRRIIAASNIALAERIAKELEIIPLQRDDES
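CHO-M1 cells (CHO stably expressing M1 receptor), compound up to 46 uM final, stimulated with carbachol (50 uM as added) in buffer with 50mM LiCl, pH 7.4, 30 min at 37C. Cytosolic IP1 read by TR-FRET; AC50 from Hill fits.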
NPSR antagonist: qHTS Assay for Antagonists of the Neuropeptide S Receptor: cAMP Signal Transduction | Q6W5P4 | Potency, µM (highest dose often 38.3 µM), hits mostly inhibitors | CHO-NPSR cells, cAMP TR-FRET, antagonist mode | 220,000 tested, 1% active | AID 1461, 2008; note: nearly all actives have a fitted effect of over 50% in size
HPGD block: qHTS Assay for Inhibitors of HPGD (15-Hydroxyprostaglandin Dehydrogenase); 15-hydroxyprostaglandin dehydrogenase [NAD(+)] (Homo sapiens), P15428; purified HPGD, NADH fluorescence kinetic, PGE2 substrate; Potency, µM, most hits filed as inhibitors; 150,000 tested, 4.3% active; active = well fitted inhibition curve with a large enough effect, not every such curve was filed as active; inconclusive = small, poorly fitted or top-dose-only effect, or another doubt; inactive = no such curve, though single readings can be large or run the other way
Target sequence (P15428 whole entry, looked up): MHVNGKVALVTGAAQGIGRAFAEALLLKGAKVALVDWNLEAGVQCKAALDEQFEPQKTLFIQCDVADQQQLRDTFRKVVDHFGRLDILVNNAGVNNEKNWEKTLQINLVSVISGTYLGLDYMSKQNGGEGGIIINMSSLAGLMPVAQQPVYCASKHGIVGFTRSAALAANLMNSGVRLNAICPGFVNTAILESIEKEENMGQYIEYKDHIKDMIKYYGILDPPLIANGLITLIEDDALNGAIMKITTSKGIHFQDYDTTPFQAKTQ
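NADH formation kinetics: reaction with 30 uM PGE2 and 1 mM NAD+ (final), 20 nM enzyme, Tris-HCl pH 8 with Tween 20, after 15 min compound preincubation at room temperature. Fluorescence change, last versus first of five reads.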
IMPase Li cell: qHTS Assay for Identifying the Cell-Membrane Permeable IMPase Inhibitors: Potentiation with Lithium; CHO-M1 cells, IP1 TR-FRET (IP-One), carbachol + lithium; Potency, µM (titrated, usually from 59.4 µM), most hits filed as inhibitors; 210,000 tested, 0.35% active;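 note: IP1 builds up when IMPase is blocked and the TR-FRET signal falls; nearly all actives have a fitted effect of over 50% in size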
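Steps: plate 2000 CHO-M1 cells per well and culture 16–30 h; add compound and lithium; incubate 30 min, 37C; add d2-IP1 tracer and Eu cryptate anti-IP1 antibody in lysis buffer; read after 10 min at room temperature.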
ALDH1A1 block: qHTS Assay for Inhibitors of Aldehyde Dehydrogenase 1 (ALDH1A1); Aldehyde dehydrogenase 1A1 (Homo sapiens), P00352; Purified ALDH1A1, NADH fluorescence, propionaldehyde substrate; Potency, µM (highest dose often 75.3 µM), usual class: inhibitors; 220,000 tested, 7.3% active; AID 1030, 2008; active = well fitted inhibition curve with a large enough effect, not every such curve was filed as active; inconclusive = small, poorly fitted or top-dose-only effect, or another doubt; inactive = no such curve, though single readings can be large or run the other way
12-hLO inh: qHTS Assay for Inhibitors of 12-hLO (12-human lipoxygenase); Polyunsaturated fatty acid lipoxygenase ALOX12 (Homo sapiens), P18054; purified 12-hLO, xylenol orange hydroperoxide absorbance; Potency, µM (titrated, usually from 57.1 µM), hits mostly inhibitors; 150,000 tested, 0.12% active; note: nearly all actives have a fitted effect of over 55% in size
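Hydroperoxide output read as Fe(III)-xylenol orange absorbance, 573-to-405 nm ratio, after 30 min reaction with 40 uM arachidonic acid. Enzyme: 150 nM purified human 12hLO, 15 min compound preincubation; 25 mM Hepes pH 7.0, room temperature.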
Hits are given with their value; - = inactive; ? = inconclusive; . = no result given; [ ] = dose if it differs, or a comment. Unless noted, calls come from the whole dose curve; as a rule, active = well fitted curve in the direction sought with a large enough effect; inconclusive = small, poorly fitted or top-dose-only effect, or another doubt; inactive = no such curve, though single readings can be large; an effect the other way counts as inactive or inconclusive.

SMILES	IMPase inh	NPSR antagonist	HPGD block	IMPase Li cell	ALDH1A1 block	12-hLO inh
c1ccc(-n2nnnc2SCc2cccc(CSc3nnnn3-c3ccccc3)n2)cc1	.	-	-	-	1.6µM	-
CC(C)Cn1c(N)c(C(=O)CCl)c(=O)n(C)c1=O	.	-	-	-	8.9µM	-
O=C(COc1ccccc1)NCC(=O)N/N=C/c1ccco1	.	-	?	-	12µM	-
CC(=O)c1ncnn1CC(=O)c1ccc(Cl)cc1Cl	-	-	-	-	-	-
O=C(NNC(=S)NC1CCCCC1)c1ccc2c(c1)OCO2	-	-	-	-	-	-
O=[N+]([O-])c1cc(-c2ncccn2)c([N+](=O)[O-])s1	.	?	28.2µM	-	2.24µM	-
Cc1ccc(C(=O)Nc2nnc(NC(=S)Nc3ccccc3)s2)cc1	.	?	.	-	22µM	.
Cc1cc(-c2ccccc2)n(-c2ccc(C(=O)NC(C)C)cc2)n1	-	-	-	-	-	-
NC(=O)COC(=O)c1cc(-c2ccco2)nc2ccccc12	.	-	.	.	.	.
O=C1CC(c2ccco2)Cc2nc(Nc3ccc(F)cc3)ncc21 (centres undefined)	-	-	-	-	10µM	-
CC(=O)c1sc(Nc2nc(C)cc(C)n2)nc1C	?	-	14µM	-	0.89µM	-
COc1ccc(NS(=O)(=O)c2cc(Cl)ccc2Cl)cc1S(=O)(=O)N1CCCCC1	.	-	.	-	-	.
O=C(CSc1nnnn1Cc1ccccc1)NCC(=O)c1ccccc1	-	-	-	-	8.9µM	-
CCOC(=O)c1sc2ccccc2c1OC(=O)c1ccc(C)cc1	-	-	.	.	?	-
COc1cccc(C(C(=O)NC(C)(C)C)N(C(=O)CCC(=O)Nc2cc(C)on2)C(C)(C)C)c1OC (centres undefined)	-	-	-	-	-	-
CCN(CC)S(=O)(=O)c1cccc(-c2nnc(SCC(N)=O)n2CCc2ccccc2)c1	?	-	-	-	?	-
O=C(CSc1nnc(-c2ccccc2Cl)n1Cc1ccco1)Nc1ccc2c(c1)OCCO2	-	-	-	-	10µM	-
C[C@@H]1Cc2ccccc2N1NC(=O)c1ccc(Cl)c(S(N)=O)c1 (some centres undefined)	-	.	-	-	7.9µM	-
O=C(NC(=S)Nc1ccc(N2CCOCC2)c(Cl)c1)c1cccs1	.	-	.	-	-	.
CC(NC(=S)Nc1ccccc1Cl)C(c1ccccc1)N1CCOCC1 (centres undefined)	.	-	-	-	28µM	-
COc1cc2c(=O)n(Cc3ccco3)c(=O)n(CC(=O)c3ccc(Br)cc3)c2cc1OC	-	-	-	?	0.4µM	-
CCS(=O)(=O)c1ccc2c(c1)N(S(C)(=O)=O)CC(C(=O)NN)O2 (centres undefined)	.	-	.	-	0.56µM	.
Cc1ccc(NC(=O)c2ccc(OC(=O)c3ccco3)cc2)cc1	-	-	-	-	-	-
O=C1C=CC(=O)N1CCNc1ncc(C(F)(F)F)cc1Cl	.	-	.	-	0.631µM	.
COc1ccc(S(=O)(=O)Nc2ccccc2OC)cc1C	-	-	-	-	-	-
CCOc1ccc(/C(O)=C2/C(=O)C(=O)N(CCOCCO)C2c2ccccc2)cc1 (centres undefined)	?	-	-	11µM	-	-
NS(=O)(=O)c1ccc(N=C2C(=O)Nc3ccccc32)cc1	.	-	-	-	-[13.5 µM]	-[11.4 µM]
O=C(Nc1nnc(COc2ccc(Cl)cc2)s1)C1CCCO1 (centres undefined)	-	-	18µM	-	10µM	-
C/C(=N\Nc1ccc(S(=O)(=O)Nc2ccccc2)cc1[N+](=O)[O-])c1ccncc1	.	-	.	-	-	.
O=C(CC(Nc1ccccc1Cl)C(=O)OCC(=O)c1cccs1)c1ccccc1 (centres undefined)	-	-	-	-	25µM	-
